# Hits are enriched below; roughly 1.4% of the tested compounds scored in any of these assays.
# BRCA1 expr up = BRCA1 expression activation. MCF7-BRCA1-FFLuc reporter, luminescence, 48 h; response scale: scaled: vehicle 0%, 10 µM genistein 100%. Potency, µM (titrated, usually from 46.1 µM), for inactives: at the top dose activation, usual class: activators. 380,000 compounds, 1.1% hits. AID 624202; note: potency is the fitted concentration of half-maximal effect; nearly all actives have a fitted effect of over 80% in size
#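 MCF7 cells carrying a BRCA1-firefly luciferase reporter (2000 cells/well, phenol-red free MEM) were attached for 2 h at 37 °C, then given compounds for 48 h. Luminescence was read 15 min after luciferase reagent; activity normalized to genistein (10 microM) and DMSO.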
# GLS inh = glutaminase GLS (human) inhibition. GLS enzymatic activity, qHTS titration. Potency, µM (doses to about 45.5 µM), for inactives: at the highest dose activity change, negative = inhibition, most hits filed as inhibitors. 410,000 compounds, 0.21% hits; note: potency is the fitted concentration of half-maximal effect; % is set by controls: 0 for no effect and ±100 for the full control effect
# Target sequence (O94925 whole entry, looked up): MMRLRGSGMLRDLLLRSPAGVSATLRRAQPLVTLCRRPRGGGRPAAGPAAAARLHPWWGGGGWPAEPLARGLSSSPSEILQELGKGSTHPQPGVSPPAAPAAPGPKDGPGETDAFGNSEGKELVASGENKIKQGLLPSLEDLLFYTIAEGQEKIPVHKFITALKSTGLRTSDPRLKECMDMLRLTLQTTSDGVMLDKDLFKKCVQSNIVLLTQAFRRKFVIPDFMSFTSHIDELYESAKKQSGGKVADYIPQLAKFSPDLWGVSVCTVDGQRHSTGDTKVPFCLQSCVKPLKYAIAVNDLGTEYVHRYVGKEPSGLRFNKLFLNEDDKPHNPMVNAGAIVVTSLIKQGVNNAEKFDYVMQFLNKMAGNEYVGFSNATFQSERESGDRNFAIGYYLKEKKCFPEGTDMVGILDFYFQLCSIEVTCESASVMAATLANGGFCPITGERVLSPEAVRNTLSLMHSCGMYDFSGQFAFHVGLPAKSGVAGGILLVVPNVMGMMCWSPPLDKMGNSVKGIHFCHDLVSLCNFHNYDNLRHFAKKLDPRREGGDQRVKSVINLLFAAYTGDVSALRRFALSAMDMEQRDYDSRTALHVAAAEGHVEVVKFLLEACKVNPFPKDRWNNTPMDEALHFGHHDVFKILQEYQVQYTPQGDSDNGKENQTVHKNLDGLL
#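 hKGA in 45 mM KH2PO4 (pH 8.2), 0.02% Tween-20 with compound, then 1mM L-Glutamine (stock as added) plus glutamate oxidase/HRP/Amplex red coupling mix. Fluorescence read initially and after 30 min at RT; signal change reflects glutamate formation.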
# N370S GC mod = N370S glucocerebrosidase modulation, Gaucher chaperone candidate. N370S GC spleen homogenate, 4MU-glucoside fluorescence. P04062. 330,000 compounds, 0.092% hits. Potency, µM (titrated, usually from 59.4 µM), for inactives: at the top dose activity change, negative = inhibition, usual class: inhibitors;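 note: potency is the fitted concentration of half-maximal effect; 0% = full enzyme activity and -100% = no enzyme basal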
# TCR act = activators of T cell receptors | primary human leukocytes, anti-CD3, IL-2 HTRF, 48 h | Potency, µM (highest dose often 9.22 µM), without a hit: at the top dose activation of IL-2 secretion, most hits filed as activators | 330,000 tested, under 10 active | AID 504894; note: % of control where 0% means no effect
#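 Human primary leukocytes + a-CD3 beads + cpd, 48 hr; IL-2 in supernatant by HTRF (ex 320nm / em 665nm). No co-stimulatory signal supplied.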
# TSHR antagonist = blocks TSH signaling through the human TSH receptor; TSHR-expressing cells, TSH-stimulated cAMP HTRF, 2 h; active compounds read low; activity change, negative = inhibition, % at 11.5 µM; 330,000 compounds, 0.2% hits;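 active = activity change below a set negative limit, meaning inhibition stronger than a set level, cut at about -70% in these data; inconclusive = activity change between two set negative limits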; note: % is set by controls: 0 for no effect and ±100 for the full control effect
#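 Read-out is FRET at 665 nm (cryptate excitation 337 nm) from a cryptate-tagged anti-cAMP antibody, competed by cell cAMP against cAMP-d2. Compounds are tested on freshly harvested TSHR cells challenged with 4nM TSH (EC80) for 2 hours at 37 deg C.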
# p53 reactivator = restores transcriptional activity of mutant p53 | H1299 p53-A138V BP100-luciferase reporter, luminescence, 24 h | Potency, µM (highest dose often 92.2 µM), without a hit: at the highest dose activity change, positive = activation, hits mostly activators | 320,000 compounds, 0.063% hits | AID 504706; note: potency is the fitted concentration of half-maximal effect; % of control where 0% means no effect; nearly all actives have a fitted effect of over 45% in size
#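 p53-null H1299 cells stably carrying temperature-sensitive p53-A138V and a BP100-luciferase reporter were pinned with compounds (4-point, 1:5 series) and held 24 hrs at 37 deg C. Luminescence was read 10 min after detection reagent.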
# * = called active by the depositor; ? = inconclusive; . = no result shown; [ ] = remark or other dose. Unless noted, calls come from the whole dose curve; as a rule, active = well fitted curve in the direction sought with a large enough effect; inconclusive = small, poorly fitted or top-dose-only effect, or another doubt; inactive = no such curve, though single readings can be large; an effect the other way counts as inactive or inconclusive.
SMILES,BRCA1 expr up,GLS inh,N370S GC mod,TCR act,TSHR antagonist,p53 reactivator
Cc1ccc(N2CS(=O)(=O)/C(=C/N(C)C)C2=O)cc1,86%,4%,0%,11%,29,?
COc1cccc(NC(=O)COc2ccccc2C(=O)Nc2ccccc2)c1,21%,.,.,.,.,.
Cc1ccc(C(=O)CSc2nnc(-c3ccco3)n2Cc2ccccc2)cc1,70%,?,16%,-3%,-5,10%
Cc1ccc(-c2nnc(N3CCN(C(=O)c4cccs4)CC3)c3ccccc23)cc1,-6%,20µM*,?,-6%,0,-1%
CCCCCCn1cnc2c(oc3nc4c(cc32)CCCC4)c1=O,3.5µM*,3%,?,0%[46.1 µM],0,?
Cc1c(O)c2c(c(C(=O)/C=C/c3ccccc3)c1O)OC(C)(C)C=C2,-43%,.,.,.,.,.
Nc1nnc(CC(=O)N/N=C/c2ccc(-c3ccc(F)cc3)o2)s1,9%,12%,-10%,-3%,1,-5%
COc1ccc([C@@H]2CC(=O)c3c(O)cc(O[C@@H]4O[C@H](CO)[C@@H](O)[C@H](O)[C@H]4O[C@@H]4O[C@@H](C)[C@H](O)[C@@H](O)[C@H]4O)cc3O2)cc1,.,.,3%,.,.,.
O=C(O)C=C1CCN(c2ncc(C(F)(F)F)cc2Cl)CC1,11µM*,2%,-7%,.,-3,4%
O=C(CSc1nnc2ccccn12)Nc1ncc(Cl)cc1Cl,10µM*,2%,3%,11%,3,?
O=C(Nc1nc2ccccc2s1)c1c(F)cccc1Cl,10µM*,-9%,-6%,.,-3,.
CNc1nc(-c2ccccc2)c(-c2ccccc2)s1,0%,.,.,.,.,.
N[C@@H](COC(c1cccc(F)c1)c1ccccc1OCc1ccccc1)C(=O)O (stereo partly drawn),.,.,0%,.,.,.
Fc1ccc(Nc2nc3nonc3nc2Nc2cccc(C(F)(F)F)c2)cc1,.,5%,.,.,.,.
Cc1ccc(C)c(OCc2nc3ccccc3[nH]2)c1,3.2µM*,-10%,9%,3%,-14,11%
CC1CCN(c2nc(-c3cccnc3)nc3scc(-c4ccccc4)c23)CC1,-21%,-9%,-20%,-1%[46.1 µM],-12,-10%
Cc1cccc(-c2noc(C3CCCCC3)n2)c1,4.5µM*,-1%,-1%,-4%,.,.
Cn1cc(Cl)c(C(=O)N/N=C/c2ccc3c4c(cccc24)CC3)n1,1.3µM*,-4%,3%,2%,-80*,?
O=C(c1ccc(-c2ccccc2Cl)o1)N1CCCCCCC1,?,-2%,.,-4%,.,.
Cc1cccc(NC(=O)Nc2cc(C)cc(C)n2)c1,3.5µM*,-4%,4%,5%,20,0%
C=CCn1c(N)c(C(=O)NCCC2=CCCCC2)sc1=S,13µM*,-7%,18%,.,2,25%
O=C(NCc1ccc(Cl)cc1)c1ccc(OCC2CCCO2)cc1 (stereo not drawn),-2%,0%,?,-3%[46.1 µM],3,-2%
Cc1ccc2c(Cl)c(C(=O)NCCc3ccccc3)sc2c1,3.2µM*,-1%,?,-1%[46.1 µM],-10,?
Cc1noc(-c2ccc(CSCCC(=O)O)cc2)c1NC(=O)OC(C)c1ccccc1Cl (stereo not drawn),.,.,2%,.,.,.
CCN1C(=O)/C(=C/C=C2/CCCN2C)OC1=S,7.1µM*,-3%,-2%,3%,-9,13%
SMILES,BRCA1 expr up,GLS inh,N370S GC mod,TCR act,TSHR antagonist,p53 reactivator
O=C(N/N=C/C(Cl)=C\c1ccccc1)c1cnccn1,44%,11%,2%,4%,-2,13µM*
Cc1cc(C2=NNC(=NCCc3ccccc3)SC2)c(C)n1CC1CCCO1 (stereo not drawn),47%,-8%,-13%,2%,26,-1%
COc1ccc(-c2nnc3ccc(SC(C)C)nn23)cc1OC,-47%,.,.,.,.,.
Cc1ccc2sc(N(CCCN(C)C)C(=O)c3ccc(S(=O)(=O)N(C)C4CCCCC4)cc3)nc2c1C,-88%,-4%,20µM*,-3%,0,11%
CC(=O)OC(C(=O)c1ccccc1)c1ccccc1 (stereo not drawn),.,.,15%,.,.,.
C=C1C=C(C)n2ncc(C(=O)Nc3cccc(C(=O)Nc4cccc(C(F)(F)F)c4)c3)c2N1,10%,.,.,.,.,.
C#CCn1c(C)cc(C)c(S(=O)(=O)c2ccccc2)c1=O,13µM*,3%,27%,1%,-5,19%
COc1ccc(C)cc1NC(=O)NC(C)c1c(-n2cccc2)sc(C)c1C (stereo not drawn),.,5%,.,.,.,.
Cn1c(=O)c2c([nH]c(=O)n2Cc2ccc(Cl)cc2Cl)n(C)c1=O,6%,5%,.,.,.,.
Oc1cccc(/C=N/N=C/c2cccc(O)c2O)c1O,-54%,3.5µM*,3%,.,-9,.
COc1ccc(Br)cc1C1NC(c2ccc3c(c2)OCO3)=CC(c2cc(Cl)ccc2O)N1 (stereo not drawn),1%,.,.,.,.,.
CC(NC(=S)NCCc1ccccc1)C(c1cccs1)N1CCN(C)CC1 (stereo not drawn),-4%,3%,11µM*,0%,6,-6%
Cc1ccc(Cn2ccc(-c3cnc(-c4ccccc4)s3)n2)cc1,74%,4%,5%[12.8 µM],-3%,-32,28%
C=C(C)C(=O)Nc1cccc(C2=NOC3(C2)C[C@@H](C(N)=O)N(C(=O)c2ccc(Cl)cc2)C3)c1 (stereo partly drawn),-4%,10µM*,-4%,-5%,-5,-6%
CS(=O)(=O)c1ccc(NC(=O)COc2ccccc2C(=O)Nc2ccccc2)cc1,0%,.,.,.,.,.
NC(=O)C1CCN(c2nc(-c3ccc4ccccc4c3)cs2)CC1,13µM*,27%,.,1%,-5,7%
CCn1cnc2cc(NC(=O)c3ccc(C)cc3)ccc21,4.5µM*,-6%,-3%,1%,11,11%
O=S(=O)(Nc1cccc2ccccc12)c1ccc2ccccc2c1,-35%,.,.,.,.,.
S=C(Nc1ccc(Br)cc1)Nc1ccc2c(c1)OCCO2,11µM*,11%,7%,-1%,15,9%
COc1ccc(/C=C2\SC(=O)N(CCNC(=O)C3CC4C=CC3C4)C2=O)cc1 (stereo not drawn),5.6µM*,-16%,-22%,4%,-12,1%
CCN(CC)c1ccc(/C=C2\C=Cc3ccccc32)cc1,4.5µM*,.,.,.,.,.
CCSc1nnc(Nc2ccc(C)cc2)s1,10µM*,0%,-9%,-5%,-13,4%
O=C(CCc1ccccc1)n1nc(-c2ccco2)nc1SCc1ccccc1,10µM*,3%,6%,-6%,7,?
COc1ccc(N/C(C)=C/C(=S)Nc2ccccc2)cc1,-7%,13µM*,-10%,2%[46.1 µM],-4,25%
O=C1Cc2ccccc2C1=C1C=c2ccccc2=C1,-25%,.,.,.,.,.

# Compound activity: PubChem, National Center for Advancing Translational Sciences (NCATS)
